From PubChem BioAssay AID623868 (Vanderbilt High Throughput Screening Facility, 2012)
Screen size: about 2,100 compounds; about 760 (36%) were called active. These entries were drawn from the full list. A number with no mark means an inactive call.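 The calls were made as follows: active = thallium-flux fluorescence traces judged by eye to show enhanced or reduced glutamate response, manual score 1 or -1, so both directions (some results past the limit were not filed as active); inactive = the rest, including fluorescent or raised-baseline compounds.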

Assay: non-GIRK thallium flux modulation in mGlu8 cells, confirmation, counter-screen for GIRK activator project, cell-based, HEK-293 rmGlu8, no GIRK (AID 623868);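 also: extra codes mark interference with 3 for fluorescent and 4 for baseline rise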
Settings: thallium flux fluorescence, at 10 µM, actives lie on both sides, codes: 1 enhancer, -1 blocker, 0 none, thallium stimulus containing EC20 glutamate

Row | Structure (SMILES) | manual score
1 | CC(=O)/C(=N\Nc1ccc(Cl)cc1Cl)Sc1cccc2cccnc12 | 1 (active)
2 | Cc1ccc(C)c(Nc2c([N+](=O)[O-])cc(C(=O)N3CC(=O)Nc4ccccc43)cc2[N+](=O)[O-])c1 | 0
3 | O=c1c(O)c(-c2cccs2)oc2ccc(Cl)cc12 | 3
4 | O=C(NN=C1c2ccccc2-c2ccccc21)c1ccccc1Br | 1 (active)
5 | C/C(=N/NC(=O)c1ccncc1)c1cc2ccc(O)cc2oc1=O | 0
6 | CCOC(=O)C1=C(O)C(=O)N(c2ccc(S(N)(=O)=O)cc2)C1c1ccccc1 (configuration not stated) | -1 (active)
7 | O=C(c1ccc(CS(=O)(=O)c2ccc(Br)cc2)o1)N1CCN(c2ncccn2)CC1 | 0
8 | CCN(CC)CCN1C(=O)c2oc3ccccc3c(=O)c2C1c1ccc(C)cc1 (configuration not stated) | 0
9 | Cc1cccc(OCCn2c(=S)[nH]c3ccccc32)c1 | 0
10 | CCn1c(O)c(N=NC2=NC(=O)CS2)c2cc(C)ccc21 | 1 (active)
11 | CCCN1CCC(NC(=O)Nc2ccc(F)cc2F)CC1 | 0
12 | CCOC(=O)C1=C(c2ccccc2)NC(SC)=C(C#N)C1c1ccco1 (configuration not stated) | 0
13 | CC(=O)c1c(C)[nH]c(C(=O)CSc2ncnc3sc(-c4ccccc4)cc23)c1C | 1 (active)
14 | O=c1c2ccc(Cl)cc2nc(-c2cccc(C(F)(F)F)c2)n1O | 1 (active)
15 | CC1CCCN(S(=O)(=O)c2ccc(C(=O)Nc3nnc(-c4ccccc4Cl)o3)cc2)C1 (configuration not stated) | 1 (active)
16 | COc1ccc(C(=O)Nc2ccccc2)cc1S(=O)(=O)Nc1cc(C)on1 | 0
17 | COc1ccc(CN(CCC#N)C(=S)NC(=O)c2ccccc2)cc1 | 1 (active)
18 | O=C(Nc1ccccc1C(=O)O)c1ccc(NC(=O)c2ccc(Br)o2)cc1 | -1 (active)
19 | Cc1ccc(C)c(-n2nnnc2SCC(=O)Nc2cccc(-c3nnc4n3CCCCC4)c2)c1 | 3
20 | COC(=O)c1sc(N2C(=O)C(O)=C(C(=O)c3ccc(C)o3)C2c2ccc(F)cc2)nc1C (configuration not stated) | -1 (active)
21 | Cc1cc(C)cc(OCC(=O)N2N=C(C(F)(F)F)CC2(O)C(C)(C)C)c1 (configuration not stated) | 0
22 | CCNC(=S)N/N=C/c1c(Cl)cccc1Cl | 1 (active)
23 | Cc1ccc(NC(=S)Nc2ccc(Cl)c(Cl)c2)c(OC(F)F)c1 | 0
24 | COc1ccccc1/C=C/C=N\N1CCN(Cc2ccccc2Cl)CC1 | 0
25 | O=C(OCCN1C(=O)c2cccc3c(N4CCOCC4)ccc(c23)C1=O)c1cccc(Cl)c1 | 3
26 | CCn1c(-c2cc(-c3cccc(OC)c3)nc3ccccc23)n[nH]c1=S | 0.5

Row | Structure (SMILES) | manual score
27 | CCc1cc2cc(C)ccc2nc1SCC(=O)N1CCN(C(=O)c2ccco2)CC1 | 0
28 | Cc1ccc(N2C=Nc3ccc(C)c4nc(C)cc2c34)cc1 | -1 (active)
29 | COC(=O)c1[nH]c2ccc(C)cc2c1NC(=O)CCN1CCN(Cc2ccc3c(c2)OCO3)CC1 | 0
30 | COc1cc(NC(=O)CSc2nccc(C)n2)c(C)cc1[N+](=O)[O-] | 0
31 | CCOc1ccc2nc(/N=C/c3c(C)[nH]n(-c4ccccc4)c3=O)sc2c1 | 1 (active)
32 | Cn1cccc1CNC1CCCC1 | 0
33 | Cc1cnc(NC(=O)CSc2nc3ccccc3c(=O)[nH]2)s1 | 0
34 | COc1ccc(Br)cc1CNC(=O)Nc1cccs1 | 0
35 | Cc1c(C(=O)NC(=S)Nc2ccccc2N2CCCC2)cccc1[N+](=O)[O-] | 1 (active)
36 | CCN1CCCC1CNC(=O)CSCc1nc(-c2ccccc2C)oc1C (configuration not stated) | 0
37 | Cc1ccccc1OCC(=O)NNC(=S)NC(=O)c1ccco1 | 1 (active)
38 | O=C(c1ccc2c(=O)n(C3CCCC3)c(=S)[nH]c2c1)N1CCc2ccccc21 | 0
39 | CCCCC(=O)Nc1ncc2c(n1)CC(C)(C)CC2=O | 0
40 | C=C(C)CNC(=S)N/N=C(\C)c1ccc(Cl)s1 | 1 (active)
41 | S=c1nc[nH]c2c1sc1nc(-c3ccccc3)c3c(c12)CCCC3 | 1 (active)
42 | O=C(Nc1ccc(-c2nc3ccccc3o2)cc1)c1cc(-n2cnnc2)ccc1Cl | 0
43 | OC(CNCC1CCCO1)Cn1c2ccc(Br)cc2c2cc(Br)ccc21 (configuration not stated) | 0
44 | CN(C(=O)CSC1=Nc2ccccc2C2=NC(c3ccccc3)C(=O)N12)C1CCCCC1 (configuration not stated) | -1 (active)
45 | CC(C)CCn1c(CN2CCN(Cc3ccccc3)CC2)nc2c1c(=O)[nH]c(=O)n2C | 0
46 | Cc1ccc(NC(=S)NNc2ncc(C(F)(F)F)cc2Cl)c(C)c1 | 1 (active)
47 | CCC/C(=N/NC(=O)c1cccc(Cl)c1)c1ccccc1 | 1 (active)
48 | CC(/C=N/n1c(-c2ccc(Cl)cc2)n[nH]c1=S)=C\c1ccco1 | 1 (active)
49 | CCCc1noc2c1/C(=N\O)CC(CC(C)SCC)C2 (configuration not stated) | 0
50 | CC(C)(C)C1CCc2c(C(=O)N/N=C/c3cccs3)csc2C1 (configuration not stated) | 0
51 | O=C(c1ccco1)N1CCN(C(=O)c2cnn3c2NC(c2cccs2)CC3C(F)(F)F)CC1 (configuration not stated) | 0
52 | COc1ccc(/C=N/NC(=O)c2nc(-c3ccccc3)cc(-c3ccccc3)n2)cc1 | 0
